Measurements: PubChem BioAssay AID602289 (National Center for Advancing Translational Sciences (NCATS), 2012)
Hit rate of the full screen: of about 2,400 compounds, about 40 (2%) were called active. Another 1% or so got no clear call; they are omitted.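 The calls were made as follows: active = inhibition at or above 60%; inconclusive = inhibition from 0% up to below 60%; inactive = no inhibition observed.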 The sample as a whole holds a higher share of actives than the screen did.

assay: qHTS Assay for Small Molecule Inhibitors of Mitochondrial Division or Activators of Mitochondrial Fusion: Hit Validation in Malachite Green Assay; settings: purified GTPase, malachite green phosphate release, A650; hits give high values;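 as to inhibition: plate controls were DMSO wells with GTPase for no effect and protein-free buffer wells for full effect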
Text: The budding yeast S. cerevisiae is a powerful system to study mitochondrial fusion. Unlike other organisms, yeast cells without functional mitochondrial DNA (mtDNA) can be propagated and studied as long as they maintain a mitochondrial compartment and are provided with a fermentable carbon source. When mitochondrial fusion is blocked in yeast, mitochondrial tubules rapidly fragment and division continues unopposed. Under conditions where fusion is compromised in mammalian cells, nearly identical changes in mitochondrial structure have been observed. Thus, these findings indicate that steady state mitochondrial structure in cells is a characteristic and specific indicator of fusion activity. Mounting evidence has pointed to a connection between mitochondrial dynamics and apoptosis in mammalian cells. These studies indicate that in mammalian cells mitochondrial dynamics are more integrated into cellular processes than in yeast cells and have evolved not only to distribute the organelle but also to aid in the regulation of cellular homeostasis. Mitochondrial fusion proteins attenuate apoptosis by inhibiting the release of cytochrome c from mitochondria, in part by controlling cristae structures. Thus, small molecules that inhibit mitochondrial fusion may promote apoptosis and potentially act as novel chemotherapeutics and stimulation of apoptosis has become an attractive target of anti-cancer therapies. To identify inhibitors of mitochondrial division, we exploit the growth phenotypes of mitochondrial fusion-defective mutants. The temperature sensitive fusion alleles, such as fzo1-1 and mgm1-5, cause mitochondrial membranes to fragment in cells under non-permissive conditions and cells lose mtDNA, and are unable to grow in the presence of non-fermentable carbon source glycerol. Inhibiting mitochondrial division rescues growth. The hits were tested by the assay provider in a malachite green assay. NIH Chemical Genomics Center [NCGC] NIH Molecular Libraries Probe Production Centers Network [MLPCN] MLPCN Grant: MH081279 Assay Submitter (PI): Jodi M. Nunnari
Malachite Green Reagent Malachite Green carbinol base- Aldrich 229105 Ammonium molybdate - Sigma A7302 For 100 mL Malachite Green reagent in 1N HCl 16 mL conc. HCL + 32 mL H20 = 48 mL 4N HCl 34 mg malachite green base into 40 mL 1N HCl (10 mL 4N HCl + 30 mL H20) 1 g ammonium molybdate in 15 mL 4N HCl Mix Solutions together. Bring up to […] with H2O. Filter using a 0.2 um tissue culture filter unit (has plastic bottle attached) store at 4 masculine C. (Avoid Glassware/Plastics washed in detergent. Mix solutions in 50 mL conical vials.) For 20 uL reaction volume 1.0 uL Test Drug or DMSO: Added first to each well […]: 25 mM Hepes/Pipes pH 7.0 (H/P) 2.0 uL: 50 mM MgCl2 (final 5mM) 2.32 uL: 1 M NaCl (with contributing protein salt, Final = 150mM) 13.4 uL per reaction. Can be mixed in larger volume (Mini Master Mix) 1.6 uL: Protein 7.5 uM or Protein Freezing Buffer. (Final = 0.6uM) After Protein Added to mini Master Mix, 15ul Total Master Mix added to each well with drug. 4 uL: 500 uM GTP (Final = 100uM), Dilute with 25 mM H/P, store on ice. 20 uL Total Volume Make Master Mix: (Calculate desired reactions and add a few for multi-channel pipetting volume). Multiply the number of desired reactions by 13.4 uL for total Mini Master volume. Multiply the number of desired reactions by 1.6 uL for total Protein volume. Mix, and keep on ice until added to wells. Add 15 uL of Master Mix to each reaction well, incubate with drug for 10 min. For Positive (No Drug) controls add 15 uL Master Mix to wells with only 1 uL DMSO. Make PFB (Protein Freezing Buffer) (no Protein) Master Mix. Multiply the number of desired reactions by 13.4 uL for total Mini Master volume. Multiply the number of desired reactions by 1.6 uL for total PFB volume. Mix, and keep on ice until added to wells Add 10 uL of PFBMaster Mix to each Phosphate Standards well, and 15 uL to each negative control well with DMSO. […]

inhibition, inactive:
O=C(CN1CCN(c2ccccn2)CC1)Nc1ccccc1, CCOc1ccc(C(=O)Nc2c(C(N)=O)oc3ccccc23)cc1, CC(CCc1ccccc1)NC(=O)/C=C/c1ccc(F)cc1 (stereo not drawn), CCOc1ccc(C(=O)CCN2CCCCC2)cc1, C#CCOc1ccc(/C=C2\SC(=S)N(Cc3cccnc3)C2=O)cc1, O=C1C=C(c2cccc(Cl)c2)C[C@@H](c2ccc3c(c2)OCO3)C1, COC(=O)[C@@]12CCCCN1[C@H](c1ccc(-c3ccc(OC)cc3)c(OC)c1)[C@@H]1C(=O)N(C)C(=O)[C@@H]12, O=C(Nc1nc(-c2ccncc2)cs1)C1c2ccccc2Oc2ccccc21, O=C(/C=C/c1ccco1)Nc1ccc2nn(-c3ccccc3)nc2c1, CCOc1ccc2nc(NC(=O)Nc3cccs3)sc2c1, O=C(NCC1(c2ccccc2)CCCC1)c1ccccc1Br, Cc1ccc(C)c(N2CCN(C(=O)c3csc4ccccc34)CC2)c1, CCOC(=O)c1c(NC(=O)C(C)OC(=O)C2=COCCO2)sc2c1CCCC2 (stereo not drawn), COc1cccc(-c2nnc(NC(=O)c3ccc4ncsc4c3)o2)c1, CS/C(=N\S(=O)(=O)c1cccs1)Nc1ccc(Br)cc1F, COc1cccc(C(=O)NC2CCN(C(=O)N3c4ccccc4Sc4ccccc43)CC2)c1, CC1=C(C(=O)OCc2ccccc2)C(/C=C/c2ccccc2)NC(=S)N1 (stereo not drawn), CCN(CC)c1ccc(/C=N/NC(=O)c2ccc([N+](=O)[O-])cc2)cc1, C=CCN(c1ccccc1)S(=O)(=O)c1ccc2c(c1)NC(=O)C(C)S2 (stereo not drawn), Cc1nc(NCc2ccccn2)c2c3c(sc2n1)CCCC3, COc1ccc(NC(=O)CSCC(=O)N(C)Cc2ccc(Cl)c(Cl)c2)cc1, CCN(Cc1ccccc1)C(=O)c1oc2ccc(S(=O)(=O)N3CCOCC3)cc2c1C, O=[N+]([O-])c1ccccc1SN(Cc1ccccc1)c1ccccn1, Cc1c(C(=O)O)cccc1-c1ccc(/C=N/Nc2ccc(Br)cc2)o1, CCOC(=O)c1cccc(-c2c(-c3ccccc3)ncc3cc(OC)c(OC)cc23)c1, C=C(C)Cn1c(N2CC(C)CC(C)C2)nc2c1c(=O)[nH]c(=O)n2C (stereo not drawn), Cc1nc(CS(=O)(=O)c2ccccc2)cc(Sc2ccc(Cl)cc2Cl)n1, c1ccc(NCc2nc3ccccc3n2CCOc2ccccc2)cc1, CC1=C(C(=O)OCc2ccccc2)C(/C=C/c2ccccc2)N2C(=O)CCSC2=N1 (stereo not drawn), CCC(CC)C(=O)Nc1cc(C(=O)OC)ccc1C(=O)OC, CCOC(=O)c1sc(NC(=O)c2ccco2)c(C#N)c1C, COc1ccc(NC(=O)CN(C)C(=O)c2ccccc2CCc2ccccc2)cc1, Nc1nc(Nc2cccc(Cl)c2)nc(NCc2ccco2)c1[N+](=O)[O-], O=C(Nc1ccccc1O)c1c(O)c2c([nH]c1=O)CCCC2, CCC1CCc2c(sc(NC(=O)c3ccoc3C)c2C(N)=O)C1 (stereo not drawn), CCCCn1c(N2CCC(Cc3ccccc3)CC2)nc2c1c(=O)[nH]c(=O)n2C, CCOC(=O)c1n[nH]n2c1nc(=O)c1ccccc12, Cc1cc(=O)oc2c(C(=O)/C=C\c3cccs3)c(O)ccc12, CCCCc1cc(=O)oc2cc(OS(C)(=O)=O)ccc12, CC(=O)Nc1ccc(O)c(-c2nc3ccccc3s2)c1, CN(C)c1cccc(NC(=O)c2ccco2)c1, Cc1cc(Cl)cc(Cl)c1OCCOc1cccc2cccnc12, O=c1c2cc(N3CCOCC3)ccc2[nH]c(=S)n1CCc1ccccc1, CCc1ccccc1NC(=O)/C(C#N)=C/c1ccc(Sc2ccccc2)o1, O=C(Nc1ccc(Cl)c(-c2nc3ccccc3[nH]2)c1)c1ccc2c(c1)OCO2, O=C(Nc1ccc(O)c2c(=O)cc(-c3cccc(Cl)c3)oc12)c1ccccc1Cl, CCOC(=O)c1ccc(NC(=S)N2CCSC2c2ccc(Cl)cc2)cc1 (stereo not drawn), COc1cc2c(c(OC)c1OC)-c1c(cc3c(c1O)OCO3)C[C@@H](C)[C@@H](C)C2, C[C@@]12C(=O)N(Cc3ccccc3)CC(=O)N1[C@H]1c3cc(Cl)ccc3OC[C@@H]1[C@@H]2c1ccccc1, Cc1ccc2nnn(Cc3cccc(C(C)(C)C)c3O)c2c1, O=c1[nH]c(C2CC2)nc2sc3c(c12)CCCC3, COc1cc2c(cc1NC(=O)CSc1nc3ccccc3[nH]1)oc1ccccc12, COc1ccccc1N1CCN(C(=O)c2cc(=O)c3c(C)cc(C)cc3o2)CC1, O=C(Nc1cccc(-c2nnc(-c3ccccc3)o2)c1)c1ccc(Br)o1, COCc1nc2sc3c(c2c(=O)[nH]1)CCCC3

inhibition, active:
CCCc1cc(C(N)=O)c(NC(=O)c2ccoc2C)s1 101%, c1ccc(-c2nnc3sc(-c4csc5c4CCCC5)nn23)cc1 99.9%, Cc1c(NC(=O)c2cccs2)cccc1-c1nc2ccccc2s1 85.9%, COc1ccc(-c2nnc(NC(=O)c3ccc(F)cc3)o2)cc1 63.4%, O=c1c2ccccc2sn1-c1cc(S(=O)(=O)N2CCOCC2)ccc1N1CCCC1 103%, O=C(Nc1nnc(-c2ccco2)o1)c1ccc2ccccc2c1 60.5%, Cc1ccc(-c2nnc(NC(=O)c3ccco3)o2)c(C)c1 74.4%, CNc1ccc(Br)cc(C(=O)/C=C/c2ccc(OC)cc2OC)c1=O 90.1%, N#Cc1c(NC(=O)c2ccc(Cn3cc(Br)cn3)o2)sc2c1CCCCCC2 97.3%, CCOC(=O)c1sc(NC(=O)C2=COCCO2)c(C#N)c1C 100%, Oc1c(I)cc(Cl)c2cccnc12 66.8%, Cc1ccc(C)c(/C=C/C(=O)c2ccccc(=O)c2O)c1 73.2%, O=C(/C=C/c1ccccc1Cl)c1ccccc(=O)c1O 77.4%
